Compound activity from PubChem BioAssay.
Rows were chosen to be rich in hits. Some 1.2% of all compounds tested hit in one or more screens of this group.
TLR9-MyD88 block = inhibitors of TLR9-MyD88 association in cells, primary screen, cell-based, CHO, BLA complementation, fluorescence; Toll-like receptor 9 (Homo sapiens) + Myeloid differentiation primary response protein …; CCF4 FRET ratio; inhibition, % at 4.98 µM; 340,000 tested, 0.21% active; AID 504734, 2011;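 active = inhibition above the mean over all tested compounds plus 3 SD, cut at about 21% in these data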
Neddyl block = inhibitors of cullin neddylation, primary screen, biochemical, TR-FRET, uHTS, NAE and Ubc12; inhibition, % at 25 µM; 360,000 tested, 0.58% active; in the data active = inhibition above about 36%
GC-B act = human GC-B receptor activators, primary screen, HEK293 GC-B cells, cGMP TR-FRET, EC30 CNP | 0% at EC30 CNP, 100% saturating CNP | 370,000 tested, 0.11% active | activation, % at 10 µM | Atrial natriuretic peptide receptor 2 (Homo sapiens), P20594;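 active = activation at 10 µM reaching about 35% in either raw or pattern-adjusted values, limit read from the data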
GC-A act = GC-A stimulated cGMP production enhancers – HEK293 GC-A cells, cGMP TR-FRET, EC30 ANP, primary screen; activation, % at 10 µM; AID 1671463, 2021; 0% at EC30 ANP, 100% saturating ANP; Atrial natriuretic peptide receptor 1 (Homo sapiens), P16066; 370,000 tested, 0.14% active; in the data active = activation above about 40%
NOD2-RIPK2 inh = NOD2-RIPK2 binding disruptors in cells, primary screen, fluorescence, CHO cells, BLA complementation | Receptor-interacting serine/threonine-protein kinase 2 (Homo sapiens), O43353 | CCF4 ratio | inhibition, % at 4.98 µM | 360,000 tested, 0.38% active; in the data active = inhibition above about 21%
Target sequence (O43353 whole entry, looked up): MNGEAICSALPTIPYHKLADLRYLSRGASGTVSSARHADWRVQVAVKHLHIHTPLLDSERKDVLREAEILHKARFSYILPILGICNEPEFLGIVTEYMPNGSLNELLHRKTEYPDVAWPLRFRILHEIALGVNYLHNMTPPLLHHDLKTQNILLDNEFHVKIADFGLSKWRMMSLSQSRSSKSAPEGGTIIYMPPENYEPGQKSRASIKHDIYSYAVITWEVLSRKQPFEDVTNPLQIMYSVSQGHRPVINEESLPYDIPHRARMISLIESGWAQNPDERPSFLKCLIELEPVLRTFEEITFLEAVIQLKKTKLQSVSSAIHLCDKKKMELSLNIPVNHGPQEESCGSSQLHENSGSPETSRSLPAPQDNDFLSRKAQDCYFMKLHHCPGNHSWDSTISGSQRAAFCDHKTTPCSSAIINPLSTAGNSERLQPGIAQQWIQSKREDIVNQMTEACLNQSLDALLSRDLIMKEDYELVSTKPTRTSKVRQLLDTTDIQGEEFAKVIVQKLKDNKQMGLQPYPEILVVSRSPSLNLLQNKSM
TLR4 MyD88 comp = inhibitors of TLR4-MyD88 association in cells, primary screen, cell-based, HeLa CL3-4, BLA complementation, FRET ratio; Toll-like receptor 4 (Homo sapiens) + Myeloid differentiation primary response protein …; HeLa CL3-4 TLR4/MyD88 BLA complementation; inhibition, % at 8.4 µM; 200,000 tested, 0.18% active; in the data active = inhibition above about 25%
Neddyl inh conf = blockade of NEDD8 conjugation to cullin – biochemical, TR-FRET, single concentration, confirmation. 1,800 tested, 13% active. calls only at 25 µM. shares compounds with Neddyl block. TR-FRET cullin neddylation biochemical assay; in the data active = inhibition above about 40%;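 note: neddylation substrate is the cullin 1 ring ligase complex with SKP2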
Numbers stand for hits; 0 = inactive; - = no result given; + = active, no number.

SMILES	TLR9-MyD88 block	Neddyl block	GC-B act	GC-A act	NOD2-RIPK2 inh	TLR4 MyD88 comp	Neddyl inh conf
CC(C)(C)c1ccc(/C=C2\CCn3c2nc2cc(C(=O)O)ccc2c3=O)cc1	0	45	-	-	0	-	+
Cc1nc2nc(-c3ccc(F)cc3)cn2nc1C	0	-	0	0	0	-	-
CCc1ccc(C2C(C#N)=C(N)Oc3cc(N)ccc32)cc1 (configuration not stated)	0	44.2	0	0	0	-	0
CC1CCCCC1N(C(=O)c1cc(C2CC2)on1)C1CCCCC1 (configuration not stated)	-	-	0	0	-	-	-
CC1(C)C2CCC1(CS(=O)(=O)NC1CCCC1)C(=O)C2 (configuration not stated)	0	42.6	0	0	0	0	0
C=CCN(CC#CC(=C)C)Cc1ccc(OC)cc1OC	-	-	0	0	-	-	-
Cc1cc(=O)oc2cc(OCC(=O)Nc3c(C)n(C)n(-c4ccccc4)c3=O)c(Cl)cc12	0	40.5	0	0	0	-	0
CC1(C)Cc2c(C#N)c(NCC3CCCO3)nc(-c3ccco3)c2CO1 (configuration not stated)	0	48.9	0	0	0	0	-
COC(=O)C1CN(Cc2ccc(C)cc2)CCS(=O)(=O)N1Cc1cn(Cc2ccc(Cl)cc2)nn1 (configuration not stated)	-	-	0	0	-	-	-
Cc1ccc(-c2ccc(CN3C(C)C(=O)N(Cc4cn(CCC5OCCO5)nn4)CCS3(=O)=O)cc2)cc1 (configuration not stated)	0	0	0	0	0	-	-
CC(=O)Oc1cccc(N2C(=O)c3ccc(C(=O)O)cc3C2=O)c1	0	0	0	0	0	0	-
Cc1cccc(NC(=O)c2ccc(OCc3c(C)noc3C)cc2)c1C	0	0	0	0	0	-	-
Cc1nn(C)cc1CN(C)C(=O)c1cc2nc(-c3ccco3)cc(C(F)(F)F)n2n1	0	43	0	0	0	0	+
CCCCNC(=O)C1c2ccccc2C(=O)N(c2ccc(OC)cc2)C1c1ccc(OC)cc1 (configuration not stated)	0	0	0	0	0	0	-
S=c1[nH]nc2ccc3ccccc3n12	-	38.3	0	0	0	-	-
Cc1ccc(-c2nc3ncccn3c2Nc2ccccc2C)o1	0	0	0	0	0	0	-
Clc1ccc(-c2ccc(-c3nn4c(-c5ccco5)nnc4s3)o2)cc1	0	42.1	0	0	0	0	0
COc1ccc(F)cc1-c1cc(C(C)=O)c2n(c1=O)CCC2	-	-	0	0	-	-	-
COc1cccc(/C=C/C(=O)OCC(=O)Nc2nnc(-c3ccccc3)o2)c1	0	47.4	-	-	0	-	0
Cc1ccc(OCCOc2ccc(Cl)cc2Cl)c([N+](=O)[O-])n1	0	0	0	48	0	0	-
O=C(OC12CCCN(C1)/C(=C/c1cccc(Cl)c1)C2)c1ccco1 (configuration not stated)	-	-	0	0	-	-	-
CCC(=O)Nc1cc(-c2nn(C)c(=O)c3ccccc23)ccc1N1CCCCC1	0	38	0	0	0	0	0
O=C(N/N=C/c1cnc(N2CCCCC2)s1)c1ccc(Cl)cc1	0	46	0	0	0	0	+
Cc1ccc(C(=O)N2CCC[C@@H]2C(=O)N2CCC[C@H]2C(=O)NCc2ccccc2)cc1	-	-	0	0	-	-	-
Cc1cc(=O)oc2cc(OCC(=O)NC3(C#N)CCCCC3)c(Cl)cc12	0	40.1	0	0	0	-	0
Cc1ccc(C(=O)N/C(=C\c2ccco2)C(=O)NCc2cccnc2)cc1	0	0	0	0	0	0	-
O=C1CCCc2c1cc(-c1ccccc1)n2-c1ccc(O)cc1	0	0	0	75	0	0	-
Cc1ccc(C(=O)Nc2sc3c(c2C(=O)O)CCCC3)o1	0	50.7	0	0	0	-	-
COc1cc(/C=C/C2=NNC(=O)CC2)cc(OC)c1OC	0	41.2	0	0	0	-	0
